Reference: PubChem BioAssay (EPA / NIEHS)
Values joined by “and” are separate entries in the source; they are usually repeats but may differ in a detail not shown here. Identical values can stand only once. Results filed as inconclusive are left out. Active and inactive are the calls of the source. The calls were made as follows, unless noted: active = hit-call score of the fitted dose curve at least 0.9, where 1 is the maximum; inconclusive = response in the unintended direction; inactive = score below 0.9.

Assays:
[1] = CCTE_Padilla_ZF_144hpf_TERATOSCORE: (Legacy) CCTE's 144 Hour Post-fertilization zebrafish Assay Teratoscore, Padilla Lab (AID 2283679; active = hit-call score of the fitted dose curve at least 0.9, where 1 is the maximum; inactive = score below 0.9;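 as to AC50: zebrafish embryos with chorions exposed by immersion from 6-8 hpf to 5 dpf with daily renewal; teratogenicity score from eye scoring of death hatching and malformations at 144 hpf; higher score means more developmental defects relative to DMSO baseline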)
Outline: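 Larvae scored by eye at 144 hpf for death, hatching and malformations after a day in clean Hanks'. Before that, daily-renewed exposure at 80 uM (0.4% DMSO, 26C) from roughly 6-8 hpf through 5 dpf, 4 embryos per chemical.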

[2] = Tanguay_ZF_120hpf_ActivityScore_legacy: (Legacy) Oregon State University Tanguay Lab 120 Hour Post-fertilization zebrafish Assay Score for Activity (AID 2283742);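 as to AC50: dechorionated Tropical 5D wild-type zebrafish embryos held singly per well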
Outline: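 Dechorionated 5D embryos, one per well, static exposure 6–120 hpf, 28C, sealed and dark; final DMSO 0.64% (vol/vol). Brightfield binary scoring of mortality plus 18 endpoints; gain-of-signal fit versus DMSO baseline.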

[3] = STM_H9_OrnithineISnorm_perc: Stemina devTOX quickPredict H9 human embryonic stem cell (hESC)-based Assay for Ornithine (ORN) Metabolite Biomarker, Normalized (AID 2283712; active = hit-call score of the fitted dose curve at least 0.9, where 1 is the maximum; inactive = score below 0.9;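 also: ornithine released into spent medium during last day measured by mass spectrometry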)
Outline: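 Ornithine in spent medium from the last 24 h of a 72 h exposure, deproteinised and quantified by UPLC-HRMS against an isotope-labelled internal standard, expressed relative to 0.1% DMSO. Pluripotent H9 cells; compound refreshed every 24 h.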

[4] = STM_H9_CystineISnorm_perc: Stemina devTOX quickPredict H9 human embryonic stem cell (hESC)-based Assay for Cystine (CYSS) Metabolite Biomarker, Normalized (AID 2283713; active = hit-call score of the fitted dose curve at least 0.9, where 1 is the maximum; inactive = score below 0.9)
Outline: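 Cystine in spent media from the last 24 h of a 72 h H9 hESC exposure (daily re-dosing), measured by UPLC-HRMS. Values normalized to isotopic internal standard, then to 0.1% DMSO; viability via CellTiter-Fluor.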

[5] = STM_H9_OrnCyssISnorm_ratio: Stemina devTOX quickPredict H9 human embryonic stem cell (hESC)-based Assay for Ornithine (ORN):Cystine (CYSS) Ratio (AID 2283714)
Outline: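 UPLC-HRMS of spent media: ORN/CYSS ratio of internal-standard-normalized percentages, DMSO (0.1%) baseline. Pluripotent H9 hESCs, 72h exposure, daily re-dosing with fresh media; last 24h media collected.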

[6] = CEETOX_H295R_MTT_cell_viability: Viability Assessment in the CeeTox HT-H295R MTT Assay (AID 2283718; active = hit-call score of the fitted dose curve at least 0.9, where 1 is the maximum; inactive = score below 0.9;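 as to AC50: curve fitted both ways so AC50 may mark viability loss or gain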)
Outline: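 Human H295R adrenal cells, prestimulated 48 h with 10 uM forskolin, were exposed 48 h to chemicals in 0.1% DMSO. Viability was measured in the same wells by MTT (0.5 mg/ml, 4 h, 37 C), absorbance 570/650 nm, as percent of controls.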

[7] = ArunA_CellTiter_hNP: Viability Assessment in the ArunA Biomedical's Oris Neural Crest (hNC) Cell Migration Assay (AID 2283753)
Outline: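 Viability read with CellTiter 96 Aqueous One after 72 h chemical exposure of human hNP1 neuroprogenitors, which were plated on Matrigel in LIF/bFGF medium 16 h beforehand. Endpoint fitted in positive direction relative to DMSO.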

[8] = ArunA_Migration_hNC: ArunA Biomedical's Oris Neural Crest (hNC) Cell Migration Assay (AID 2283755)
Outline: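 Calcein-AM fluorescence (ex494 nm/em 517 nm) in the stopper-defined detection zone quantifies migration of hNC cells after 72 h chemical exposure; 60,000 cells/well plated on Matrigel with LIF and bFGF, 16 h pre-incubation. DMSO baseline.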

[9] = ArunA_NOG_NeuriteLength: ArunA Biomedical's Neurite Outgrowth (NOG) Assay for Neurite Length (AID 2283757)
Outline: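 Total neurite length per neuron, from traced βIII-tubulin-labelled processes longer than 10 um on viable Hoechst-gated cells, was scored as decrease from DMSO. Cells were hESC (H9)-derived neurons given 48 h chemical exposure immediately after seeding.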

[10] = ArunA_NOG_NeuritesPerNeuron: ArunA Biomedical's Neurite Outgrowth (NOG) Assay for Neurites Per Neuron (AID 2283758)
Outline: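 Differentiated human H9-derived neurons exposed to chemicals for 48 h from seeding, then stained with Hoechst and βIII-tubulin/DyLight 488. Automated imaging counted neurites (processes >10 um) per valid neuron; loss of signal versus DMSO scored.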

[11] = target: Luciferin 4-monooxygenase (Photinus pyralis) (UniProt P08659); assay: CCTE_Simmons_QuantiLum_inhib_2: CCTE's Firefly Luciferase Inhibition Assay, Simmons Lab (AID 2283767);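 as to AC50: potency for inhibitors that lower luciferase luminescence relative to DMSO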
Luciferin 4-monooxygenase (Photinus pyralis), sequence (P08659 whole entry, looked up): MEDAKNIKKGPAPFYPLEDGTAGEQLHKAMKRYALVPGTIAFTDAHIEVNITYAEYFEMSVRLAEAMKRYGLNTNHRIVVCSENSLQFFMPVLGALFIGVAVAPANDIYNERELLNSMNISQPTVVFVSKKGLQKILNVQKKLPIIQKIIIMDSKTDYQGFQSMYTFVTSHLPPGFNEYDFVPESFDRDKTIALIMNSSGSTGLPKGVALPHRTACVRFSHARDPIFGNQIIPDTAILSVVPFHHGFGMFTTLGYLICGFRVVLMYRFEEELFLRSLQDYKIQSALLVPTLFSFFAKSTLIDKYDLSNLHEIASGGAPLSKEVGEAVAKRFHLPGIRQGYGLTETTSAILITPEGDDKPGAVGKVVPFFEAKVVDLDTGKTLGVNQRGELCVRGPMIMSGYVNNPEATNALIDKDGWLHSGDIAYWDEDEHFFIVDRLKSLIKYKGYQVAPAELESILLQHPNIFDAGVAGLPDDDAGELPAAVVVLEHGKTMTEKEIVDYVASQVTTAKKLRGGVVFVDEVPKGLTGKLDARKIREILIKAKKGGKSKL
Outline: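 Eight test concentrations, 5 nM up to 87.5 uM final, preincubated 30min at 37C in the dark with purified luciferase (0.5% DMSO final). Detection reagent (150uM D-luciferin, 147uM dATP, 75uM CoA, pH 7.8) injected per well before kinetic luminescence read; three replicates.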

[12] = test system: chicken Androgen Receptor (AR), gene 422165; assay: ATG_chAR_XSP1: Attagene TRANS-FACTORIAL Multi-Species (XSP1) HepG2 Assay for chicken Androgen Receptor (AR) (AID 2283768)
Outline: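 Reporter mRNA read by RT-PCR with fluorescent labelling and capillary electrophoresis 24 h after chemical dosing of transiently transfected HepG2 cells. Chicken AR-Gal4 chimera, partially stimulated with 3 nM 6-alpha-fluorotestosterone; activity fitted upward relative to DMSO.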

[13] = test system: frog Androgen Receptor (AR), gene 399456; assay: ATG_frAR_XSP1: Attagene TRANS-FACTORIAL Multi-Species (XSP1) HepG2 Assay for frog Androgen Receptor (AR) (AID 2283770)
Description: ATG_XSP1_multi-species_TRANS is a cell-based, multiplexed assay created by modifying the existing Attagene TRANS-FACTORIAL system to include a panel of nuclear receptors from some or all the following species: human (Homo sapiens), mouse (Mus musculus), frog (Xenopus laevis), zebrafish (Danio rerio), chicken (Gallus gallus), and turtle (Chrysemys picta). The ECOTOX-FACTORIAL format uses HepG2, a human liver cell line, with measurements taken at 24 hours after chemical dosing in a 24-well plate. Xsp1 included 3 nM 6-alpha-fluorotestosterone to partially stimulate the androgen receptor.ATG_frAR_XSP1 is one of 29 assay components measured or calculated from the ATG_XSP1_multi-species_TRANS assay. It is designed to make measurements of mRNA induction, a form of inducible reporter, as detected with fluorescence intensity signals by Reverse transcription polymerase chain reaction (RT-PCR) and Capillary electrophoresis technology.The assay endpoint ATG_frAR_XSP1 was analyzed in the positive analysis fitting direction relative to DMSO as the negative control and baseline of activity. […] Furthermore, this assay endpoint can be referred to as a primary readout, because this assay has produced multiple assay endpoints where this one serves a reporter gene function. […]

[14] = test system: zebrafish Androgen Receptor (AR), gene 100005148; assay: ATG_zfAR_XSP1: Attagene TRANS-FACTORIAL Multi-Species (XSP1) HepG2 Assay for zebrafish Androgen Receptor (AR) (AID 2283771)
Outline: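 Gain-of-signal versus DMSO was measured as reporter transcripts quantified by RT-PCR, fluorescent labelling and capillary electrophoresis after 24 h chemical exposure. The cells were HepG2 expressing a chimeric zebrafish AR-GAL4, co-stimulated with 3 nM 6-alpha-fluorotestosterone.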

[15] = ArunA_CellTiter_hNC: Viability Assessment in the ArunA Biomedical's Oris Neural Crest (hNC) Cell Migration Assay (AID 2283752)
Outline: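 After a 72 h chemical exposure, viability of hNC cells is read with CellTiter Aqueous One and fitted as signal loss relative to DMSO. Cells were seeded at 60,000/well on Matrigel and cultured 16 h at 37 C beforehand.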

[16] = ArunA_Migration_hNP: ArunA Biomedical's Oris Neuroprogenitor (hNP) Cell Migration Assay (AID 2283754)
Outline: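 Readout is calcein-AM fluorescence (ex494/em517) of cells migrating into the detection zone, relative to DMSO. hNP1 cells (H9-derived) grown on Matrigel behind stoppers 16 h, then stoppers pulled and chemical applied 72 h; cytochalasin D as control.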

[17] = ArunA_NOG_NucleusCount: ArunA Biomedical's Neurite Outgrowth (NOG) Assay for Nucleus Count (AID 2283756)
Outline: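 Viable neuron count, from Hoechst nuclei passing size and intensity gates, imaged at 20x on differentiated H9-derived human neurons. Exposure lasted 48 h from seeding; activity was scored relative to DMSO.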

[18] = ArunA_NOG_BranchPointsPerNeurite: ArunA Biomedical's Neurite Outgrowth (NOG) Assay for Branch Points Per Neurite (AID 2283759)
Outline: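 Automated image analysis traced neurites (processes >10 um) from valid cell bodies after Hoechst and βIII-tubulin staining. hNN cells from H9 embryonic stem cells, 48 h exposure. Fitted bidirectionally against DMSO.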

[19] = test system: Thyroperoxidase (TPO), gene 445522; assay: CCTE_Simmons_GUA_TPO: CCTE's Guaiacol Assay for Thyroperoxidase (TPO) Inhibition, Simmons Lab (AID 2283750)
Outline: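 Porcine thyroid microsomes (25 ug) in 200mM potassium phosphate, preincubated 30 s at 37C with compound (8 concentrations, 5 nM–87.5 uM) and 35mM guaiacol; 1mM H2O2 starts reaction. Absorbance change at 450nm over first 80 s; loss of signal versus DMSO, three replicates.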

Measured: AC50

CC(O)CC(C)(C)O (stereo unspecified)
inactive: [1] | [2]

CC(C)(c1cc(Br)c(O)c(Br)c1)c1cc(Br)c(O)c(Br)c1
active: [1] 4.24 µM | [2] 1.99 µM
not listed: [15] | [16] | [17] | [18] | [19]
inactive: all other assays above

Clc1ccccc1C(c1ccccc1)(c1ccccc1)n1ccnc1
active: [1] 1.53 µM
inactive: [6] | [2]

O=c1c(-c2ccc(O)cc2)coc2cc(O)cc(O)c12
active: [1] 24.5 µM | [3] 48.8 µM | [4] 71.6 µM | [5] 73.7 µM | [6] 28.7 µM | [2] 20 µM | [11] 7.86 µM

O=c1[nH]sc2ccccc12
inactive: [2]
active: [1] 16.4 µM

CCCCOC(=O)c1ccc(O)cc1
inactive: [4] | [5] | [6]
active: [1] 5.07 µM | [3] 42.3 µM | [2] 41 µM

CC[C@H](NC(=O)c1cc(F)ccc1NS(=O)(=O)c1cccc2cccnc12)c1ccccc1
inactive: [1] | [3] | [4] | [2]

O=c1ccc2ccccc2o1
inactive: [1] | [2]

O=C(Nc1ccc(Cl)cc1)Nc1ccc(Cl)c(Cl)c1
inactive: [4] | [5] | [6] | [2] | [15] | [17] | [18]
active: [1] 5.19 µM | [3] 0.000976 µM | [7] 25.9 µM | [16] 1.88 µM | [8] 1.46 µM | [11] 15.1 µM

Cc1cn([C@H]2C[C@H](N=[N+]=[N-])[C@@H](CO)O2)c(=O)[nH]c1=O
active: [4] 2.32 µM | [5] 4.02 µM
inactive: [1] | [3] | [2]

CCCCCCCCOC(=O)c1cc(O)c(O)c(O)c1
active: [1] 1.43 µM | [3] 2.13 µM | [4] 2.47 µM | [5] 2.54 µM | [2] 9.16 µM | [7] 6.65 µM and 541 nM | [16] 1.02 µM and 675 nM | [8] 120 nM and 452 nM | [11] 31.5 µM
inactive: [6] | [15] | [17] | [18]

COc1ccc2cc(S(=O)(=O)N[C@H](CC(=O)N[C@H](Cc3ccc(CN4[C@H](C)CCC[C@@H]4C)cc3)C(=O)N(C)C(C)C)c3ccc4c(c3)OCO4)ccc2c1
active: [1] 52.9 µM | [3] 18.4 µM | [4] 22.6 µM | [5] 23 µM
inactive: [2]

NC(=O)c1nc(-c2cccc(-c3cc(F)ccc3OCC(F)(F)C(F)(F)F)c2)n[nH]1
inactive: [3] | [6]
active: [1] 1.08 µM | [4] 3.59 µM | [5] 3.99 µM | [2] 30.9 µM

CN(C[C@@H](CC[N+]12CCC(C3CCCCC3)(CC1)CC2)c1ccc(Cl)c(Cl)c1)C(=O)c1cc(C(F)(F)F)cc(C(F)(F)F)c1
inactive: [11]
active: [1] 4.91 µM | [3] 7.48 µM | [4] 16.4 µM | [5] 14.4 µM | [2] 46.9 µM

CCCCCc1ccc(N)cc1
inactive: [6] | [2] | [11]
active: [1] 65.9 µM

COc1cc(C(=O)NC2CCN(C)CC2)ccc1Nc1ncc2c(n1)N(C1CCCC1)CC(F)(F)C(=O)N2C
active: [1] 24.1 µM | [3] 0.0393 µM | [4] 0.0284 µM | [5] 0.0311 µM | [2] 40 µM
inactive: [11]

CCOC(=O)O[C@H](C)OC(=O)c1ccc2c(c1)cc(C(=O)NC1CCN(C(C)C)CC1)n2Cc1cc(-c2ccc(Cl)s2)on1
active: [1] 4.27 µM | [2] 34.8 µM
inactive: [3] | [4] | [11]

Cc1ccc2oc(CN(Cc3ccccc3)C(=O)Nc3c(F)cc(F)cc3F)c(-c3ccc(Cl)cc3)c2c1
inactive: [1] | [6] | [2]

c1ccc(C[n+]2cccc3ccccc32)cc1
inactive: [1] | [6] | [2]

CN(C)c1ccc(C(=C2C=CC(=[N+](C)C)C=C2)c2ccc(N(C)C)cc2)cc1
active: [1] 0.477 µM | [3] 0.592 µM | [4] 0.817 µM | [5] 0.723 µM | [2] 1.66 µM | [11] 3.03 µM

CC(=O)N1CCN(c2ccc(OC[C@H]3CO[C@](Cn4ccnc4)(c4ccc(Cl)cc4Cl)O3)cc2)CC1
inactive: [6] | [2] | [11]
active: [1] 14.3 µM | [3] 8.18 µM | [4] 1.58 µM | [5] 2.35 µM

Oc1ccc2ccccc2c1
active: [1] 57.1 µM | [2] 36.6 µM | [19] 72.8 µM
inactive: [6]
